Compounds with a hit are over-represented: about 1.9% of the library has one in this group of screens.
FUS yeast rescue – qHTS for Suppressors of FUS Proteinopathy: Primary screen using FUS-linked yeast assay | S. cerevisiae FUS-expressing, growth rescue, OD600, 24 h | AID 1347120, 2019 | Potency, µM (titrated, usually from 76.6 µM), actives largely listed as activators | hit rate 0.24% among 390,000;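 also: potency is read from the fitted curve at half-maximal effect; plate controls were DMSO vehicle for no effect and reference control for full effect; nearly all actives have a fitted effect of over 55% in size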
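Compound concentration series was pinned onto galactose-induced FUS-expressing yeast seeded at OD 0.005. Plates sat 24hr at 30C; absorbance at 600 nm gave growth. DMSO served as background control.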
aSyn yeast inh – qHTS of alpha-syn Inhibitors; hit rate 0.14% among 370,000; AID 652106, 2013; Potency, µM (titrated, usually from 46.1 µM), inactives show at the highest dose growth rescue (activation), actives largely listed as activators; Yeast expressing alpha-synuclein, growth rescue, BacTiter-Glo, 24 h; also: potency is read from the fitted curve at half-maximal effect; % of control where 0% means no effect; nearly all actives have a fitted effect of over 65% in size
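Screening used galactose-induced yeast with toxic alpha-synuclein levels, exposed to compound for 24 hr at 30 deg C. Cell growth, read with BacTiter-Glo luminescence, gave the measured signal.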
TDP-43 yeast inh – qHTS of TDP-43 Inhibitors | TDP-43 expressing yeast growth rescue, BacTiter-Glo, 24 h | Potency, µM (highest dose often 46.1 µM), without a hit: at the highest dose growth rescue (activation), usual class: activators | hit rate 1.8% among 410,000; also: potency is read from the fitted curve at half-maximal effect; % of control where 0% means no effect; nearly all actives have a fitted effect of over 50% in size
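In this qHTS, compounds that restore growth of yeast expressing TDP-43 appear as activators. Cells (OD600=0.02, galactose medium, raffinose-pregrown) are incubated with compound 24 hr at 30 deg C and growth is quantified by BacTiter-Glo.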
PTHR1 ag – qHTS for PTHR1 Agonists: Primary Screen; Parathyroid hormone/parathyroid hormone-related peptide receptor (Homo sapiens), Q03431; hit rate 0.075% among 410,000; HEK293 GP2 PTHR1 cells, GloSensor cAMP luminescence, 1 h; Potency, µM (titrated, usually from 115 µM), for the others: at the highest dose activation, most hits filed as activators; AID 743266, 2014; also: potency is read from the fitted curve at half-maximal effect; nearly all actives have a fitted effect of over 55% in size
Target sequence (Q03431 whole entry, looked up): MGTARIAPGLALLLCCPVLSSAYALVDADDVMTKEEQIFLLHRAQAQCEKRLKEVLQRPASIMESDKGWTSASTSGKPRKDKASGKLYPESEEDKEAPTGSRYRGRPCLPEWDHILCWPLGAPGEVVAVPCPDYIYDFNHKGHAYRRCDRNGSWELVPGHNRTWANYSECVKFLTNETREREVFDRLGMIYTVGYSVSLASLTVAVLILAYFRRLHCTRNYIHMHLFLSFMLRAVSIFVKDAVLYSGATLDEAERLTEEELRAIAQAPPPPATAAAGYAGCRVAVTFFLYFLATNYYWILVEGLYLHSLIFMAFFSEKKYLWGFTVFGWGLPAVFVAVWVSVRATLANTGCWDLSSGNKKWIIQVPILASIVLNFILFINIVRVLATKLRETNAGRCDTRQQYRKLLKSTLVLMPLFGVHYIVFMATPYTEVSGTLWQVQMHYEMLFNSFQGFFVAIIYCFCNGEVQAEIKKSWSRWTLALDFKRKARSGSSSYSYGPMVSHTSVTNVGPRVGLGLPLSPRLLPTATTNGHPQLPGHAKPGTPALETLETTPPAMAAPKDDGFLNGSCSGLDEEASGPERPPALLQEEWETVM
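HEK-293-derived GP2 cells expressing PTHR1 and a GloSensor cAMP reporter, 3,000/well, plated overnight, given luciferin plus IBMX (each 0.5 mM as added) for 1 h at 37 °C, then compound for 1 h at 37 °C. Luminescence was read after 15 min at room temperature.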
Abeta yeast res – qHTS for compounds that reverse cellular toxicity of Amyloid beta (A-beta) peptide in yeast: Primary Screen. yeast expressing A-beta42, growth rescue, OD600, 48 h; response scale: 0% DMSO, 100% iron-clioquinol control. Potency, µM (highest dose often 46.1 µM), usual class: activators. hit rate 0.063% among 410,000. AID 1347071, 2019; also: potency is read from the fitted curve at half-maximal effect; nearly all actives have a fitted effect of over 55% in size
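Yeast A-beta toxicity model in growth medium with pinned compounds, 48 h at 30 C; growth read as absorbance at 600 nm. Normalized to FeCl3/clioquinol equimolar mix (positive) and DMSO (negative).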
LDHA block – qHTS assay for inhibitors of human lactate dehydrogenase | purified LDHA, NADH/diaphorase-resazurin fluorescence; hits give low values | L-lactate dehydrogenase A chain (Homo sapiens), P00338 | activity change, % (values are at about 110 or 230 µM) | hit rate 0.15% among 480,000 | AID 1347041, 2019; in the data active = activity change below about -30%; inconclusive = mostly about -25% to -30%;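 also: plate controls were DMSO wells for no effect and wells without enzyme for full effect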
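LDH5 2 nM; NADH 0.06 mM, pyruvate 0.2 mM; 200 mM Tris pH 7.4, EDTA, Tween-20; 5 min RT. Detection: diaphorase 0.133 mg/mL + resazurin 37 µM, fluorescence ex540/em590 at 0 and 20 min; normalized to enzyme-free and DMSO wells.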
The depositor's hits bear a star; i = inactive; ? = inconclusive; nt = no result given; ! = not active in a repeat; [ ] = dose if it differs, or a comment. Unless noted, calls follow the shape of the dose curve; as a rule, active = well fitted curve in the direction sought with a large enough effect; inconclusive = small, poorly fitted or top-dose-only effect, or another doubt; inactive = no such curve, though single readings can be large; an effect the other way counts as inactive or inconclusive.

SMILES	FUS yeast rescue	aSyn yeast inh	TDP-43 yeast inh	PTHR1 ag	Abeta yeast res	LDHA block
Cc1ccccc1NCc1ccc(O)c2ncccc12	i	-7%	-14%	10%[57.5 µM]	i	16
COC(=O)c1ccc(NC(=O)c2cc3sccc3n2C)cc1	i	-20%	24%	-48%	i	8
O=C(c1ccco1)c1cn(CCOc2ccc(F)cc2)c2ccccc12	i	nt	18µM*	-81%	i	1
Cc1ccc(S(=O)(=O)NCCC(=O)N2CCN(c3ccccc3)CC2)cc1C	i	17%	?	-4%	i	-4
Brc1ccc(CSc2ccc3nnc(-c4cccnc4)n3n2)cc1	i	1%	16µM*	-48%	i	-10
CC(C)(C)c1ccc(C(=O)NCC(c2cccs2)S(=O)(=O)c2ccc(F)cc2)cc1 (stereo not given)	35µM*	nt	?	-9%	i	-5
COC(=O)c1ccc(COc2ccc(C(=O)c3ccccc3)cc2)o1	i	-5%	11µM*	-28%	i	0
Cc1[nH]n(-c2ccc(F)cc2)c(=O)c1CCC(=O)Nc1ccc(C#N)cc1	nt	nt	nt	nt	nt	-30*
O=C(COc1ccc2c(=O)c(-c3ccccc3)coc2c1)Nc1ccc2c(c1)OCO2	nt	nt	nt	nt	nt	3
COC(=O)[C@H]1C[C@]2(C/C=C(\C)CCC=C(C)C)c3ccccc3N[C@H]2N1	i	nt	nt	nt	nt	nt
O=C(O)c1ccccc1NS(=O)(=O)c1cccc2nsnc12	i	-1%	4%	i	i	-1
CCOc1ccc2c3c(c(=O)oc2c1OCC)CCCC3	i	-2%	22µM*	-3%	i	-6
COc1ccc(C=C(C(=O)c2ccccc2)c2ccccc2)cc1	i	1%	0%	i	i	0
Cc1cccc(N2CCN(C(=O)Cn3ncc4c3-c3ccccc3OC4)CC2)c1C	?	nt	18µM*	i	i	-3
COCC(=O)N/N=C/c1ccc(Sc2nc3ccccc3s2)o1	i	13%	28%	i	i	0
C=C1C(=O)[C@]23C[C@H]1CCC2[C@@]1(C)C(C[C@@H]3O)[C@](C)(C(=O)OC)CC[C@@H]1O (stereo not given in full)	i	-51%	3.2µM*	-22%	i	-2
Cc1cccc(NC(=O)Cn2cnc3ccc(S(=O)(=O)N4CCC(C)CC4)cc3c2=O)n1	35µM*	-8%	-8%	-7%	i	-2
CCC(NC(=S)NCc1ccc(F)cc1)c1ccc(C(C)C)cc1 (stereo not given)	i	5%	23%	-19%	7.1µM*	-1
O=C(c1c(F)cccc1F)N1CCN(c2cccc(C(F)(F)F)c2)CC1	i	14%	16µM*	i	i	-6
Cn1c2ccccc2c2ncn(CCCN3CCOCC3)c(=O)c21	i	-3%	6%	i	i	0
CC(C)c1ccc(O)c(NC(=S)NC(=O)c2cccnc2)c1	i	1%	27%	-30%	?	-6
Cc1cc2nc(/C(C#N)=C\c3ccc(OCC(C)C)cc3)[nH]c2cc1C	nt	nt	nt	nt	nt	9
Cc1c(CCCl)c(Cl)n2c(nc3ccccc32)c1C#N	nt	2%	7.1µM*	-23%	i	-11
COc1ccc(NC(=O)O/N=C2/CCCc3ccc(OC)cc32)cc1	i	-11%	14µM*	-3%	i	3
NS(=O)(=O)c1cc(C(=O)NC2CCSc3ccccc32)ccc1Cl (stereo not given)	i	10%	21%	i	i	-66*
SMILES	FUS yeast rescue	aSyn yeast inh	TDP-43 yeast inh	PTHR1 ag	Abeta yeast res	LDHA block
O=C(/C=C/c1cnc2ccccc2n1)NCc1ccccc1	nt	nt	nt	nt	nt	14
COc1ccc(N2CCC(CNC(=S)Nc3cc(C)cc(C)c3)C2)cc1 (stereo not given)	?	5%	?	i	?	12
Cc1ccc(SC(Sc2ccc(C)cc2)=C(Cl)/C=N/O)cc1	nt	nt	nt	nt	nt	13
O=C(Nc1ccccc1)C1Cc2c(-c3ccco3)ccnc2O1 (stereo not given)	i	?	25µM*	-1%	i	-4
NC(=O)c1ccccc1NC(=O)c1ccc2ccccc2n1	nt	nt	nt	nt	nt	-1
O=C(C1CCN(S(=O)(=O)c2ccccc2)CC1)N1CCc2ccccc21	i	0%	20%	-25%	i	-9
O=C1C2=C(NC(=S)NC2c2ccc(Cl)cc2)NC(c2ccc(Cl)cc2)N1c1ccc(Cl)cc1 (stereo not given)	28µM*	-31%	?	i	i	-6
c1nc(N2CCC3(CC2)OCCO3)c2c3c(sc2n1)CCCC3	i	6%	22µM*	-22%	i	-3
Cc1ccc(-n2nnnc2C(Cl)c2nnnn2-c2ccc(C)cc2)cc1	i	-47%	3.5µM*	-55%	i	1
C#CCOCCOCCOCCNc1nc(N2CCN(C(=O)CCCCCCCCCCNC(=O)[C@@H](CCSC)n3cc(CCO)nn3)CC2)nc(N2CCN(C(=O)CCCCCCCCCCNC(=O)[C@@H]([C@H](C)O)n3cc(C)nn3)CC2)n1	7.9µM*	-7%	-5%	0%	i	0
N#Cc1ccc(NC(=O)N2CCN(Cc3nc(-c4ccc(Cl)cc4)no3)CC2)cc1	nt	nt	nt	nt	nt	-2
CCCc1nc(NCC2CCCO2)c(C#N)c2c1CCCC2 (stereo not given)	nt	nt	nt	nt	nt	9
O=C(/C=C/c1cccc([N+](=O)[O-])c1)NCCSCc1cccc(Cl)c1	i	23%	22µM*	-63%	i	1
Cc1c(OCC(=O)C(C)(C)C)ccc2c(-c3ccccc3)cc(=O)oc12	i	2%	25µM*	-54%	?	-12
O=C(NC1CCCCCCC1)c1ccc2ncsc2c1	nt	nt	nt	nt	nt	4
Cc1ccc(-c2nc(C)sc2CC(=O)OCC(=O)Nc2ccc(F)c(Cl)c2)cc1	i	-6%	25µM*	i	?	-3
CN(C)C(=O)c1c(NC(=O)c2ccco2)sc2c1CCCCC2	i	-2%	2%	i	i	1
CCN1C(=O)[C@H]2[C@@H](c3ccc(-c4ccc(C(C)=O)cc4)c(OC)c3)N3CCCC[C@@]3(C(=O)OC)[C@H]2C1=O	?	?	14µM*	-23%	i	2
O=C1CC(c2ccc3c(c2)OCO3)c2cc3c(cc2N1)OCO3 (stereo not given)	i	1%	18%	-20%	i	-2
Cc1ccc(CN=c2c([N+](=O)[O-])nn(-c3ccc(Cl)cc3)n2O)cc1	i	13%	11µM*	i	?	-3
Cc1ccc(N/N=C/c2ccc(C)s2)cc1	nt	nt	nt	nt	nt	-19
Cc1nc(-c2cccc(NC(=O)c3ccc(Br)o3)c2)cs1	i	-9%	11µM*	-10%	i	-1
CC(C)N(C(=O)CSc1nnc(-c2cc3ccccc3cc2O)n1Cc1ccco1)C(C)C	i	18%	22%	i	i	8
COc1cccc(-n2cc(C(=O)NCCc3ccc(C)cc3)c3ccccc3c2=O)c1	i	nt	0%	-26%	i	-4
COCCNC(=O)c1ccc2c(c1)ncn2-c1cccc(C)c1	i	nt	nt	i	i	0

Screening results as filed in PubChem BioAssay.
